Screens: PubChem, National Center for Advancing Translational Sciences (NCATS)
Shown are actives, neighbours in structure and some others; about 7.5% of the full set was active somewhere.
ELG1 genotox – qHTS screen for small molecules that induce genotoxicity in human embryonic kidney (HEK293T) cells expressing luciferase-tagged ELG1 | HEK293T ELG1-luciferase reporter, luminescence, 16 h | Potency, µM (doses to about 46 µM), inactives show at the highest dose activity change, positive = activation, usual class: activators | actives 1.3% (n = 330,000); also: % of control where 0% means no effect; nearly all actives have a fitted effect of over 60% in size
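Reporter readout depends on ELG1 protein level, which increases with genetic stress. After 16 hr compound exposure at 37 °C, luciferase activity was quantified using ONE-Glo.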
NPC1 promoter act – qHTS Assay for NPC1 Promoter Activators | Huh7 NPC1 promoter luciferase reporter, 24 h | AID 485313, 2010 | actives 2.4% (n = 320,000) | Potency, µM (top dose mostly 9.22 µM), without a hit: top-dose activation, usual class: activators; also: % of control where 0% means no effect; nearly all actives have a fitted effect of over 60% in size
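Quantitative HTS used a cell-based reporter: Huh7 cells stably bearing the NPC1 promoter upstream of luciferase were treated with compounds for 24 h, and promoter activation was read as luminescence.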
Rab9 prom act – qHTS Assay for Rab9 Promoter Activators; Huh7 Rab9 promoter-luciferase reporter, luminescence, 24 h; Potency, µM (top dose mostly 9.22 µM), for the others: top-dose activation, negative = inhibition, usual class: activators; actives 2.8% (n = 320,000); also: % of control where 0% means no effect; nearly all actives have a fitted effect of over 60% in size
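Huh7 reporter line, Rab9 promoter upstream of luciferase. Compound exposure 24 h at 37 °C in reduced-serum medium with 10% FBS. Read-out: luminescence.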
Luc counter – Counterscreen for Luciferase (Kinase-Glo TM) Inhibition; AID 1379, 2008; Kinase-Glo luciferase, ATP luminescence, 8 min; actives 0.28% (n = 200,000); Luciferin 4-monooxygenase (Photuris pensylvanica), Q27757; Potency, µM (series often up to 38.3 µM), for inactives: top-dose activity change, negative = inhibition, usual class: inhibitors; also: % is scaled to controls: 0 for no effect and ±100 for the full control effect; nearly all actives have a fitted effect of over 60% in size
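Luminescence was the read-out, taken after 8-minute incubation at ambient temperature. Luciferase turned over luciferin with 10 uM ATP in imidazole pH 7.2 buffer containing KCl, MgCl2, Tween 20 and BSA.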
FLuc counter – qHTS profiling assay for firefly luciferase inhibitor/activator using purifed enzyme and Km concentrations of substrates (counterscreen for miR-21 project); purified FLuc, Km substrates, luminescence inhibition; Potency, µM (titrated, usually from 57.5 µM), without a hit: top-dose activity change, negative = inhibition, hits mostly inhibitors; actives 6.9% (n = 360,000); AID 588342, 2011;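 also: plate controls were vehicle for no effect and reference inhibitor for full effect; nearly all actives have a fitted effect of over 55% in size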
Target sequence (P08659 whole entry, looked up): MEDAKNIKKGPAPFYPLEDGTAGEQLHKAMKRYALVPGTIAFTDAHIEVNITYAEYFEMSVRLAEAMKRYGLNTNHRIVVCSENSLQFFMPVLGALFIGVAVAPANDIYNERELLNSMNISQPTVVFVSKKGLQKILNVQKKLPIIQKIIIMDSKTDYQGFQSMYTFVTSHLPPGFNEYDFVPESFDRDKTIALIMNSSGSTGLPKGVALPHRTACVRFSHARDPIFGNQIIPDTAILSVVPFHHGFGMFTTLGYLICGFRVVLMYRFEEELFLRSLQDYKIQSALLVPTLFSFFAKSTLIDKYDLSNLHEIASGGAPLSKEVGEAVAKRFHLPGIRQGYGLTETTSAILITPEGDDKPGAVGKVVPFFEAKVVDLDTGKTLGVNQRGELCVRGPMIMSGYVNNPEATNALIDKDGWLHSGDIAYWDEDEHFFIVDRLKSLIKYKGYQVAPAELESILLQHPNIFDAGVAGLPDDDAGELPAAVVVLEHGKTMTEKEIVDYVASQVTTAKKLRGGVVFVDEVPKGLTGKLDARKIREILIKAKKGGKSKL
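Purified P. pyralis luciferase, 10 nM final, with Km-level 10 uM D-luciferin and 10 uM ATP in 50 mM Tris acetate pH 7.5, 10 mM Mg acetate, 0.01% Tween-20, 0.05% BSA; 6-point qHTS titration about 60 µM downward; luminescence read.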
SMN2 splice up – qHTS Assay for Enhancers of SMN2 Splice Variant Expression | actives 2.8% (n = 210,000) | HEK293 SMN2-luciferase splicing reporter, luminescence, 30-36 h | Potency, µM (series often up to 46.1 µM), inactives show at the top dose activity change, positive = activation, usual class: activators | AID 1458, 2008; also: % of control where 0% means no effect; nearly all actives have a fitted effect of over 55% in size
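qHTS luciferase splicing reporter: luminescence rises when SMN2 exon 7 is included in transfected HEK293 cells. Compound exposure lasted 30-36 h at 37C, with 4.5 mM final sodium butyrate as control, followed by a ONE-Glo read.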
* = called active by the depositor; [ ] = dose if it differs, or a comment. Calls follow the shape of the dose curve; as a rule, active = well fitted curve in the direction sought with a large enough effect; inconclusive = small, poorly fitted or top-dose-only effect, or another doubt; inactive = no such curve, though single readings can be large; an effect the other way counts as inactive or inconclusive. Potency is read from the fitted curve at half-maximal effect.

Screening COC(=O)c1cnc(SCC(=O)c2ccccc2)n1C returned ELG1 genotox inconclusive, NPC1 promoter act 1µM*, Rab9 prom act 1.1µM* and FLuc counter 3.4µM*.
For Cc1ccc(C(=O)NNC(=O)c2nn(-c3ccc(F)cc3)ccc2=O)cc1 the results were ELG1 genotox 1%, NPC1 promoter act -1%, Rab9 prom act -6% and FLuc counter 15µM*.
For COc1ccc(OCc2cc(-c3ccc(Cl)cc3)no2)cc1 the results were ELG1 genotox 3%, NPC1 promoter act -1%, Rab9 prom act -5%, Luc counter -2%, FLuc counter -14% and SMN2 splice up 1%.
Screening Cc1ccc2c(c1)c1c(c(=O)n(-c3ccccc3C)c(=O)n1Cc1cccc(F)c1)n2C returned FLuc counter -7%.
`C=CC(=O)OCCCC` gave SMN2 splice up 4%.
`C/[N+]([O-])=C/c1c(OCc2ccccc2)ccc2ccccc12` gave ELG1 genotox inconclusive, NPC1 promoter act inconclusive, Rab9 prom act inconclusive and FLuc counter 5%.
Screening COC(=O)c1ccccc1S(=O)(=O)N1CCc2nc(-c3ccc(OC)cc3C)c3c(c2C1)CO[C@@H](c1ccccc1)C3 returned Luc counter -8%[7.66 µM] and SMN2 splice up -6%[9.22 µM].
For CN(Cc1ccccc1)C(=O)c1cccc(NC(=O)c2nsc3ccccc23)c1 the results were FLuc counter 9.5µM*.
Screening COC(=O)c1c(NC(=S)NNC(=O)c2ccc(Cl)s2)sc(C(=O)N(C)C)c1C returned ELG1 genotox 5%, NPC1 promoter act 1%, Rab9 prom act 5% and FLuc counter -1%.
Screening CCc1ccc(NC(=O)CSc2nc(-c3ccccc3Cl)nc3c2Cc2c(CO)cnc(C)c2O3)cc1 returned FLuc counter -1%.
O=C(Nc1nc2ccccc2[nH]1)C1CCCC1 was read as ELG1 genotox inconclusive, NPC1 promoter act 1.6µM*, Rab9 prom act 1.3µM*, Luc counter inconclusive, FLuc counter 15µM* and SMN2 splice up 11µM*.
Screening CCC(CC)C1=NN2C(=N)/C(=C\c3cc(C)n(-c4cccc(C)c4)c3C)C(=O)N=C2S1 returned ELG1 genotox 0%, NPC1 promoter act 2%, Rab9 prom act 1%, Luc counter 0%, FLuc counter -3% and SMN2 splice up -22%.
COc1ccccc1NC(=O)COc1ccccc1 was read as ELG1 genotox inconclusive, NPC1 promoter act 14%, Rab9 prom act -4%, Luc counter 0%, FLuc counter inconclusive and SMN2 splice up -5%.
CCN(CC)S(=O)(=O)c1ccc(C)c(NC(=O)COC(=O)CNC(=O)c2ccc(C(C)(C)C)cc2)c1 was read as ELG1 genotox 1%, NPC1 promoter act -1%, Rab9 prom act 0%, Luc counter 0%, FLuc counter 0.54µM* and SMN2 splice up 17%.
For NC(=O)N/N=C/c1ccccc1OC(=O)c1cc2ccccc2oc1=O the results were ELG1 genotox inconclusive, NPC1 promoter act 13%, Rab9 prom act 17% and FLuc counter inconclusive.
For Cc1c(C)c(C)c2[nH]c(-c3ccc4c(c3)OCO4)nc2c1C the results were ELG1 genotox -10%, NPC1 promoter act 19%, Rab9 prom act 17% and FLuc counter 4.8µM*.
